Data published in PubChem BioAssay (EPA / NIEHS).
Where “and” joins values, the source holds several entries; their conditions need not be identical. Equal entries are not always repeated. Records with an inconclusive call do not appear. A structure can be active in one record and inactive in another. Calls of active or inactive are those of the source. How the source made its calls: active means hit-call score of the fitted dose curve at least 0.9, where 1 is the maximum; inconclusive means response in the unintended direction; inactive means score below 0.9.

How the values were obtained:
[1] = TOX21_p53_BLA_p2_viability: Viability Assessment in the Tox21 HCT-116 p53 Agonism Beta-lactamase Assay, Phase 2 (AID 2283591);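 further: actives lower the ATP signal meaning cytotoxicity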
In short: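 Cytotoxicity readout: CellTiter-Glo ATP luminescence, 30 min at room temperature, after the beta-lactamase read. Cells were HCT116 exposed 16 h at 37C to compounds pin-transferred at 217-fold dilution from DMSO stocks.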

[2] = target: Cellular tumor antigen p53 (Homo sapiens) (UniProt P04637); assay: TOX21_p53_BLA_p2_ratio: Tox21 HCT-116 p53 Agonism Beta-lactamase Assay, Ratio, Phase 2 (AID 2283592)
Chain of Cellular tumor antigen p53 (Homo sapiens) (P04637 whole entry, looked up): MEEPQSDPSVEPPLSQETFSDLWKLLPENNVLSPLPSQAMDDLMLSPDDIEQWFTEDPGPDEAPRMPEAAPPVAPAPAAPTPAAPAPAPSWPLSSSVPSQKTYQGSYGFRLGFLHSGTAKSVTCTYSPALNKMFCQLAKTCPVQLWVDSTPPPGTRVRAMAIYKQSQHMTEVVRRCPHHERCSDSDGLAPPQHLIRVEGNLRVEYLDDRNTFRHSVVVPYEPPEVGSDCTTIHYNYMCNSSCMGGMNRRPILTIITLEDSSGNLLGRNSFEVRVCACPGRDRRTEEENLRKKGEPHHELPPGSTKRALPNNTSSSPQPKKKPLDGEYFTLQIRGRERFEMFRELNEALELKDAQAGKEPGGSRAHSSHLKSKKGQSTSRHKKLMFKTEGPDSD
In short: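 First, HCT116 reporter cells settle for 5 h at 37C. Next, DMSO compound solutions are pinned in (217-fold dilution) and left 16 h. Finally, CCF4-AM substrate is loaded 2 h at room temperature and the 460/530 nm ratio read.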

[3] = target: Cellular tumor antigen p53 (Homo sapiens) (UniProt P04637); assay: TOX21_p53_BLA_p3_ratio: Tox21 HCT-116 p53 Agonism Beta-lactamase Assay, Ratio, Phase 3 (AID 2283596)
In short: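 Cells were seeded at 4000/well, rested 5 h at 37C, then dosed with DMSO compound solutions (217-fold dilution) for 16 h. CCF4-AM substrate was loaded for 2 h at room temperature, and the 460/530 nm emission ratio was fitted for gain of signal versus DMSO.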

[4] = TOX21_p53_BLA_p4_viability: Viability Assessment in the Tox21 HCT-116 p53 Agonism Beta-lactamase Assay, Phase 4 (AID 2283597);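 further: hits lower the luminescence signal meaning cytotoxicity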
In short: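 4000 HCT116 cells per well; 5 h attachment; compounds from DMSO, 217-fold dilution; 16 h at 37C. Then CCF4-AM, 2 h RT, followed by CellTiter-Glo, 30 min RT, luminescence. Decrease = cytotoxicity.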

[5] = target: Cellular tumor antigen p53 (Homo sapiens) (UniProt P04637); assay: TOX21_p53_BLA_p5_ratio: Tox21 HCT-116 p53 Agonism Beta-lactamase Assay, Ratio, Phase 5 (AID 2283599)
In short: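 Beta-lactamase reporter ratio (blue 460 nm over green 530 nm, 405 nm excitation) after 2 h CCF4-AM loading, in HCT-116 cells exposed 16 h at 37 C to compounds pinned at 217-fold dilution. Increases relative to DMSO baseline scored.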

[6] = TOX21_p53_BLA_p5_viability: Viability Assessment in the Tox21 HCT-116 p53 Agonism Beta-lactamase Assay, Phase 5 (AID 2283600)
In short: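 Decreased CellTiter-Glo luminescence denotes lost viability. Exposure: 16 h at 37C, 5% CO2, with compounds from DMSO stocks diluted 217-fold in wells of 4000 cells.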

[7] = target: Cellular tumor antigen p53 (Homo sapiens) (UniProt P04637); assay: TOX21_p53_BLA_p4_ratio: Tox21 HCT-116 p53 Agonism Beta-lactamase Assay, Ratio, Phase 4 (AID 2283601)
In short: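 Signal is the blue/green (460nm/530nm) ratio of cleaved versus uncleaved CCF4-AM substrate, read after 2 h substrate loading. Cells were HCT116 carrying the p53-responsive beta-lactamase reporter, dosed 16 h at 37C, 5% CO2; CellTiter-Glo measured in parallel.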

[8] = tested on: Thyroperoxidase (TPO), gene 54314; assay: CCTE_Simmons_AUR_rTPO: CCTE's Amplex UltraRed Assay for Thyroperoxidase (TPO) Inhibition, Simmons Lab (AID 2283662);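 further: potency for loss of signal meaning inhibition of peroxidase activity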
In short: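 Rat thyroid microsomes (5 ug protein) were incubated with test compound (8 concentrations, 5 nM–87.5 uM final, 0.5% DMSO), 25 uM Amplex UltraRed and 300 uM H2O2 in 200 mM phosphate buffer for 30 min at 37C in the dark; fluorescence read at 544/590 nm.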

[9] = CCTE_Simmons_CellTiterGLO_HEK293T: Viability Assessment in CCTE's Assays for Thyroperoxidase (TPO) Inhibition, Simmons Lab (AID 2283665);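 further: cells exposed to compound for 24 h before readout; actives reduce ATP signal below DMSO vehicle meaning cytotoxicity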
In short: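 ATP depletion measured in HEK293T cells after 24 h dosing (8 concentrations, 5 nM–87.5 uM final; DMSO 0.5%) using CellTiter-Glo luminescence; curves fit for loss of signal against DMSO baseline.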

[10] = target: Luciferin 4-monooxygenase (Photinus pyralis) (UniProt P08659); assay: CCTE_Simmons_QuantiLum_inhib_2: CCTE's Firefly Luciferase Inhibition Assay, Simmons Lab (AID 2283767)
Chain of Luciferin 4-monooxygenase (Photinus pyralis) (P08659 whole entry, looked up): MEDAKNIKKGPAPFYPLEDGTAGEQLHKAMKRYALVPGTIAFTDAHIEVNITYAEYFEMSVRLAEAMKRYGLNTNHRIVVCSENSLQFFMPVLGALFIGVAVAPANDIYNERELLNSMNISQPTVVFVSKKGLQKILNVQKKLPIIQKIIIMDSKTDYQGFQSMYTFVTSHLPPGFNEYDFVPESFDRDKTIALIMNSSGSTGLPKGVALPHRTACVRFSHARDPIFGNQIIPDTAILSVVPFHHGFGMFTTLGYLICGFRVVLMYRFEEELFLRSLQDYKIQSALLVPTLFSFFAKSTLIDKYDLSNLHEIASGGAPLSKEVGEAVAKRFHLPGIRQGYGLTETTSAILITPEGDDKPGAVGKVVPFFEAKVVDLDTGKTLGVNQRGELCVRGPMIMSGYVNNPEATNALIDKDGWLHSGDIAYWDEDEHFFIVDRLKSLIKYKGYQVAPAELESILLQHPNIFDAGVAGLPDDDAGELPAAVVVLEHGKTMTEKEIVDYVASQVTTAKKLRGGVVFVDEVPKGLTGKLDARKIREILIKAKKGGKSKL
In short: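 Eight-point titrations of each chemical, 5 nM–87.5 uM final in 0.5% DMSO, were run in three biological replicates against recombinant luciferase for 30 min at 37C. Bioluminescence signal loss, read on reagent injection, gave the inhibition endpoint.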

[11] = ACEA_AR_agonist_AUC_viability: ACEA Biosciences xCELLigence Real-Time Cell Analysis on Androgen Receptor Agonism for Viability (AID 2283775)
In short: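 Viability endpoint from xCELLigence impedance in 22Rv1 prostate cells at 80 h. Eight-point series, 100 uM maximum final.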

[12] = TOX21_p53_BLA_p3_viability: Viability Assessment in the Tox21 HCT-116 p53 Agonism Beta-lactamase Assay, Phase 3 (AID 2283593);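 further: cells exposed to compound for 16 h before reading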
In short: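 Cellular ATP was quantified by CellTiter-Glo luminescence, read after 30 min at room temperature. Beforehand, HCT116 cells (4000/well) received compound 5 h post-seeding, 217-fold diluted from DMSO, then incubated 16 h at 37C.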

Measured: AC50

CCCCC/C=C\C/C=C\CCCCCCCC(=O)OC
active: [1] 66.2 µM | [2] 74.7 µM | [5] 73.3 µM | [8] 43.8 µM | [9] 58.4 µM
inactive: [1] | [2] | [3] | [4] | [5] | [6] | [7] | [10] | [11]

Nc1ccc(N=Nc2ccccc2)c(N)n1
active: [3] 87.8 µM and 85.8 µM and 43.2 µM | [5] 83.5 µM and 85.4 µM
inactive: [1] | [12] | [4] | [5] | [6] | [7]

Nc1ccc(Cl)cc1Cl
inactive: [1] | [12] | [3] | [4] | [5] | [7]

C=CC(=O)OCCOC(=O)C=C
inactive: [1] | [2] | [12] | [3] | [5] | [6] | [7]

c1ccc(-c2ccccn2)nc1
inactive: [1] | [2] | [3] | [4] | [6] | [7]

CCOC(=O)NNc1nncc2ccccc12
inactive: [1] | [2] | [3] | [6] | [7]

O=C(O)c1cc2ccccc2nc1C(=O)O
inactive: [1] | [2] | [4] | [5] | [7]

CC(=O)NS(=O)(=O)c1ccc(N)cc1
inactive: [1] | [2] | [3] | [4] | [5] | [6] | [7]

C[C@]12C=CC(=O)C=C1CC[C@@H]1[C@@H]2[C@@H](O)C[C@@]2(C)[C@H]1CC[C@]2(O)C(=O)CO
inactive: [1] | [2] | [12] | [3] | [4] | [6] | [7]

C=CC(C)(C)C
inactive: [1] | [2] | [12] | [3] | [5] | [6] | [7]

CC(=O)Nc1ccc2c(c1)Cc1cc(NC(C)=O)ccc1-2
inactive: [1] | [2] | [12] | [3] | [4]

CC1=Nc2ccc3ccccc3c2C1(C)C
inactive: [1] | [2] | [12] | [3] | [5] | [6] | [7]

O=C1CCCCCCCCCCCCCCCO1
inactive: [1] | [2] | [12] | [3] | [5] | [6] | [7]

CCCCCCCCCCC=CC#N
not listed: [8] | [9] | [10] | [11]
inactive: all other assays above

O=S(=O)(O)CC(O)CCl (stereo unspecified)
inactive: [1] | [2] | [3] | [5] | [7]

CCCNC(=O)NS(=O)(=O)c1ccc(Cl)cc1
inactive: [1] | [2] | [3] | [4] | [6] | [7]

Cc1cc(O)c(Cl)c(C)c1Cl
active: [1] 57 µM | [2] 73.9 µM | [12] 57.8 µM | [3] 85 µM | [4] 61.7 µM | [5] 77.1 µM | [6] 70.1 µM | [7] 74.9 µM

C1CN(SSN2CCOCC2)CCO1
active: [8] 4.25 µM | [9] 88.9 µM
inactive: all other assays above

CC(C)(Oc1ccc(C2CC2(Cl)Cl)cc1)C(=O)O (stereo unspecified)
not listed: [8] | [9] | [10] | [11]
inactive: all other assays above

CC(=O)Nc1nnc(S(N)(=O)=O)s1
not listed: [8] | [9] | [10] | [11]
inactive: all other assays above

C[C@]12CCC(=O)C=C1CC[C@@H]1[C@@H]2C(=O)C[C@@]2(C)[C@H]1CC[C@]2(O)C(=O)CO
inactive: [1] | [12] | [3] | [4] | [5] | [6] | [7]

Nc1ccc(-c2ccc(F)cc2)cc1
inactive: [1] | [2] | [12] | [3] | [4] | [5]

COC(=O)C1=C(C)NC(C)=C(C(=O)OCC(C)C)C1c1ccccc1[N+](=O)[O-] (stereo unspecified)
active: [2] 18.4 µM | [3] 23 µM | [7] 33.2 µM and 18.9 µM
inactive: [1] | [3] | [4] | [6]
